Read-out in test [1]: Macrophage colony-stimulating factor (MCSF), CSF1 (gene 1435)
The test can be described thus: BSK_hDFCGF_MCSF: BioMAP Diversity Plus: hDFCGF Assay for Macrophage colony-stimulating factor (MCSF) Biomarker Activity (AID 2283060). Particulars: primary human foreskin fibroblasts; actives raise or lower the signal. Put shortly:
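Human foreskin primary fibroblasts were treated with test chemical for 24 h, and M-CSF was then measured by ELISA. Data were fitted bidirectionally against DMSO as the negative control and activity baseline.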

A short description of test [2]: BSK_hDFCGF_SRB: Viability Assessment in the BioMAP Diversity Plus: hDFCGF Assay (AID 2283061).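 Note: cells exposed to compound for 24 h before the read.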 Particulars: primary human foreskin fibroblasts. The procedure, abridged:
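Human foreskin primary fibroblasts were treated with compound and assessed 24 h after dosing. Total protein was measured by sulforhodamine B staining (0.1% SRB after 10% TCA fixation, 560 nm read) as a cytotoxicity marker, with bidirectional fitting against DMSO baseline.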

Read-out in test [3]: TIMP metallopeptidase inhibitor 1 (TIMP1), TIMP1 (gene 7076)
The test can be described thus: BSK_hDFCGF_TIMP1: BioMAP Diversity Plus: hDFCGF Assay for TIMP metallopeptidase inhibitor 1 (TIMP1) Biomarker Activity (AID 2283062). Particulars: primary human foreskin fibroblasts; actives raise or lower the signal. Put shortly: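 Primary human foreskin fibroblasts in the hDFCGF system were dosed with compound for 24 h, then TIMP-1 was measured by ELISA. Activity was fitted bidirectionally relative to DMSO control; parallel SRB staining assessed cytotoxicity.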

Read-out in test [4]: Monokine induced gamma interferon (MIG), CXCL9 (gene 4283)
The test can be described thus: BSK_hDFCGF_MIG: BioMAP Diversity Plus: hDFCGF Assay for Monokine induced gamma interferon (MIG) Biomarker Activity (AID 2283063). The conditions noted are these: primary human foreskin fibroblasts; actives raise or lower the signal. Put shortly:
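ELISA read-out of MIG from primary human dermal fibroblasts 24 h post-dosing. Gain or loss of signal fitted bidirectionally, DMSO as baseline.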

Read-out in test [5]: Matrix Metallopeptidase 1 (MMP1), MMP1 (gene 4312)
The experiment in a line: BSK_hDFCGF_MMP1: BioMAP Diversity Plus: hDFCGF Assay for Matrix Metallopeptidase 1 (MMP1) Biomarker Activity (AID 2283064). Particulars: primary human foreskin fibroblasts; actives raise or lower the signal. Put shortly: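 hDFCGF primary fibroblasts (human foreskin); chemical added; 24 h; MMP1 by ELISA; bidirectional fit vs DMSO.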

Read-out in test [6]: Vascular cell adhesion molecule 1 (VCAM1), VCAM1 (gene 7412)
The test can be described thus: BSK_hDFCGF_VCAM1: BioMAP Diversity Plus: hDFCGF Assay for Vascular cell adhesion molecule 1 (VCAM1) Biomarker Activity (AID 2283065).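 For AC50: VCAM-1 protein level quantified by ELISA after 24 h chemical exposure.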 Particulars: primary human foreskin fibroblasts; actives raise or lower the signal. The procedure, abridged:
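Primary human foreskin fibroblasts (hDFCGF system) were dosed with chemical and VCAM-1 was measured by ELISA 24 h later. Bidirectional curve fitting used DMSO as negative control and activity baseline.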

Read-out in test [7]: Plasminogen activator inhibitor-1 (PAI1), SERPINE1 (gene 5054)
The test can be described thus: BSK_hDFCGF_PAI1: BioMAP Diversity Plus: hDFCGF Assay for Plasminogen activator inhibitor-1 (PAI1) Biomarker Activity (AID 2283066). Particulars: primary human foreskin fibroblasts; actives raise or lower the signal. Put shortly:
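Human foreskin fibroblasts in the hDFCGF system were dosed with compound for 24 h; PAI-1 was quantified by ELISA. Bidirectional curve fitting used DMSO as negative control and baseline.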

Read-out in test [8]: Intercellular Adhesion Molecule 1 (ICAM1), ICAM1 (gene 3383)
The experiment in a line: BSK_KF3CT_ICAM1: BioMAP Diversity Plus: KF3CT Assay for Intercellular Adhesion Molecule 1 (ICAM1) Biomarker Activity (AID 2283067). Particulars: primary human keratinocytes with fibroblasts; actives raise or lower the signal. The procedure, abridged:
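Human keratinocyte plus foreskin fibroblast primary co-culture was exposed to chemical for 24 h. ICAM-1 was then quantified by ELISA, and the data were fit bidirectionally against DMSO as the negative control and baseline.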

Read-out in test [9]: Interferon-gamma inducible Protein 10 (IP10), CXCL10 (gene 3627)
The test can be described thus: BSK_KF3CT_IP10: BioMAP Diversity Plus: KF3CT Assay for Interferon-gamma inducible Protein 10 (IP10) Biomarker Activity (AID 2283068). The conditions noted are these: primary human keratinocytes with fibroblasts; actives raise or lower the signal. The procedure, abridged:
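ELISA read-out of IP-10 after 24 h chemical dosing of human skin primary co-culture (keratinocytes, foreskin fibroblasts). Gain or loss of signal relative to DMSO, bidirectional curve fit.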

Test [10] can be described thus: BSK_KF3CT_SRB: Viability Assessment in the BioMAP Diversity Plus: KF3CT Assay (AID 2283069).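 Note: fitted for both signal gain and loss against DMSO baseline.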 The conditions noted are these: primary human keratinocytes with fibroblasts. The procedure, abridged: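 Keratinocytes co-cultured with foreskin fibroblasts (human primary); chemical added, 24 h; fix 10% TCA, stain 0.1% SRB, A560. Bidirectional fit vs DMSO.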
Read-out in test [11]: Interleukin-1 alpha (IL1a), IL1A (gene 3552)
The test can be described thus: BSK_KF3CT_IL1a: BioMAP Diversity Plus: KF3CT Assay for Interleukin-1 alpha (IL1a) Biomarker Activity (AID 2283070). The conditions noted are these: primary human keratinocytes with fibroblasts; actives raise or lower the signal. Put shortly: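 Chemicals were dosed onto co-cultured human keratinocytes and foreskin fibroblasts, IL-1a was quantified by ELISA at 24 h, and activity was fitted in both directions relative to DMSO controls.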

Read-out in test [12]: TIMP metallopeptidase inhibitor 2 (TIMP2), TIMP2 (gene 7077)
The test can be described thus: BSK_KF3CT_TIMP2: BioMAP Diversity Plus: KF3CT Assay for TIMP metallopeptidase inhibitor 2 (TIMP2) Biomarker Activity (AID 2283071). The conditions noted are these: primary human keratinocytes with fibroblasts; actives raise or lower the signal. The procedure, abridged:
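Human primary keratinocyte/foreskin fibroblast co-culture dosed with chemical and sampled at 24 h. TIMP-2 levels quantified by ELISA; bidirectional fitting against DMSO negative control as baseline.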

Read-out in test [13]: C-C motif chemokine 2 (Homo sapiens) (UniProt P13500)
The test can be described thus: BSK_KF3CT_MCP1: BioMAP Diversity Plus: KF3CT Assay for Monocyte Chemoattractant Protein 1 (MCP1/CCL2) Biomarker Activity (AID 2283073). The conditions noted are these: primary human keratinocytes with fibroblasts; actives raise or lower the signal. Put shortly:
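Human keratinocyte plus foreskin fibroblast primary co-culture exposed to chemical for 24 h. MCP-1 levels measured by ELISA. Bidirectional curve fitting relative to DMSO negative control as baseline.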

Read-out in test [14]: Matrix Metallopeptidase 9 (MMP9), MMP9 (gene 4318)
The experiment in a line: BSK_KF3CT_MMP9: BioMAP Diversity Plus: KF3CT Assay for Matrix Metallopeptidase 9 (MMP9) Biomarker Activity (AID 2283074).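 For AC50: MMP9 protein level quantified by ELISA in the co-culture.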 The conditions noted are these: primary human keratinocytes with fibroblasts; actives raise or lower the signal. The procedure, abridged: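 Human keratinocyte/foreskin fibroblast co-culture; compound added; 24 h; MMP-9 by ELISA; bidirectional fit vs DMSO baseline.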

Read-out in test [15]: urokinase plasminogen activator (uPA), PLAU (gene 5328)
The experiment in a line: BSK_KF3CT_uPA: BioMAP Diversity Plus: KF3CT Assay for urokinase plasminogen activator (uPA) Biomarker Activity (AID 2283075). The conditions noted are these: primary human keratinocytes with fibroblasts; actives raise or lower the signal. Put shortly:
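ELISA readout of uPA, analyzed for signal gain or loss relative to DMSO, from a human primary keratinocyte–foreskin fibroblast co-culture measured 24 h after chemical treatment.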

Read-out in the next test: CD40, CD40 (gene 958)
The experiment in a line: BSK_LPS_CD40: BioMAP Diversity Plus: LPS Assay for CD40 Biomarker Activity (AID 2283076). The conditions noted are these: primary human HUVEC with PBMC; actives raise or lower the signal. The procedure, abridged:
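Primary human umbilical vein endothelial cells co-cultured with peripheral blood mononuclear cells, LPS-stimulated, were dosed with chemical and read 24 h later. CD40 levels were measured by ELISA and fitted bidirectionally against DMSO as negative control and baseline.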

Read-out in test [16]: E-selectin (Homo sapiens) (UniProt P16581)
The test can be described thus: BSK_LPS_Eselectin: BioMAP Diversity Plus: LPS Assay for Eselectin Biomarker Activity (AID 2283077). Particulars: primary human HUVEC with PBMC; actives raise or lower the signal. Put shortly:
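Human umbilical vein endothelial cells co-cultured with peripheral blood mononuclear cells under LPS stimulation; E-selectin measured by ELISA 24 h after chemical dosing. Activity fitted bidirectionally against DMSO as negative control and baseline.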

Read-out in test [17]: Interleukin-8 (IL8), CXCL8 (gene 3576)
The experiment in a line: BSK_LPS_IL8: BioMAP Diversity Plus: LPS Assay for Interleukin-8 (IL8) Biomarker Activity (AID 2283078). The conditions noted are these: primary human HUVEC with PBMC; actives raise or lower the signal. The procedure, abridged: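 Human umbilical vein endothelial cells co-cultured with PBMC were stimulated with LPS; IL-8 levels were measured by ELISA 24 h after chemical dosing. Activity was fitted bidirectionally against DMSO as negative control and baseline.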

Test [18] is described as follows: BSK_LPS_SRB: Viability Assessment in the BioMAP Diversity Plus: LPS Assay (AID 2283079).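 Note: total protein by sulforhodamine B absorbance as a cytotoxicity measure; measured one day after compound addition; fitted in both directions against DMSO so loss or gain of signal counts.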 Particulars: primary human HUVEC with PBMC. The procedure, abridged:
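Human umbilical vein endothelial cells co-cultured with PBMC (LPS system) were dosed for 24 h. Total protein was stained with 0.1% sulforhodamine B after 10% TCA fixation, read at 560 nm, and fitted bidirectionally against DMSO baseline.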

Read-out in test [19]: Interleukin-1 alpha (IL1a), IL1A (gene 3552)
The test can be described thus: BSK_LPS_IL1a: BioMAP Diversity Plus: LPS Assay for Interleukin-1 alpha (IL1a) Biomarker Activity (AID 2283080). The conditions noted are these: primary human HUVEC with PBMC; actives raise or lower the signal. Put shortly: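 Human umbilical vein endothelial cells co-cultured with peripheral blood mononuclear cells were LPS-stimulated and exposed to test chemicals for 24 h. IL-1 alpha was quantified by ELISA, with bidirectional curve fitting against DMSO as the negative control and baseline.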

“And” between values parts separate entries of the source, which are not always exact repeats. Equal entries are not always repeated. More than one record can exist for a structure, and the calls need not agree. The source made the active and inactive calls. Rule for the calls: active = hit-call score of the fitted dose curve at least 0.9, where 1 is the maximum; inactive = score below 0.9.

Sequence of E-selectin (Homo sapiens) (P16581 whole entry, looked up): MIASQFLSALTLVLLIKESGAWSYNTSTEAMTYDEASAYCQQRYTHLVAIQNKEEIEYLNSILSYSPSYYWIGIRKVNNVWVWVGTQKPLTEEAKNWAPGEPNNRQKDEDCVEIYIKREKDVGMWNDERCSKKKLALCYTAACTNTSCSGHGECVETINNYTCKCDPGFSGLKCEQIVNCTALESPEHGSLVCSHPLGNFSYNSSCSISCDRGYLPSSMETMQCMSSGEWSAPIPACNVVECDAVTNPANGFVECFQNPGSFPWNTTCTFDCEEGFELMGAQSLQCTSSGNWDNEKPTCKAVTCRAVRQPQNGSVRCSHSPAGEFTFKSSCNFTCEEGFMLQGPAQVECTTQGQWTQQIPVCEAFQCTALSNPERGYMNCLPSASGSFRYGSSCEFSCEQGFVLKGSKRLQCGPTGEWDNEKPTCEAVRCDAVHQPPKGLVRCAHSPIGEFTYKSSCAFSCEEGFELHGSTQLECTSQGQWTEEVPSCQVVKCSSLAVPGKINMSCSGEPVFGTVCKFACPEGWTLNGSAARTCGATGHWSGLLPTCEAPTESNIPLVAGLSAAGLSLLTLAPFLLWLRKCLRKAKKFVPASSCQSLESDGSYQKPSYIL

With `O=C(O)CCC(F)(F)C(F)(F)C(F)(F)F`, the outcome in [1], in test [2], in test [3], in [4], in test [5] and in test [6] was inactive. The outcome in [7], in test [8], in test [9], in test [10], in [11] and in test [12] was inactive. Also, the outcome in [13] was “inactive”; in test [14], “inactive”; in test [15], “inactive”; with CD40, CD40 (gene 958) it was “inactive”; in [16], “inactive”; in test [17], “inactive”. Moreover, the result in [18] and in test [19] was inactive.

On to `C=CC(=O)OCC(F)(F)C(F)(F)C(F)(F)COC(=O)C=C`, for which the half-maximal activity concentration (AC50) – broadly, the midpoint of the concentration-response curve, whichever way the signal moves – in test [1] is 2.55 µM (active) and 1.94 µM (active); in test [2], 2.51 µM (active) and 2.73 µM (active); in [3], 2.37 µM (active) and 737 nM (active); in [4], 918 nM (active) and 499 nM (active); in test [5], 5.8 µM (active) and 4.94 µM (active); in test [6], 2.35 µM (active) and 1.96 µM (active). Besides, the AC50 in test [7] is 3.85 µM (active) and 3.09 µM (active); in test [8], 21.8 µM (active) and 21.3 µM (active); in test [9], 28.4 µM (active) and 17.6 µM (active); in test [10], 36.6 µM (active) and 41.6 µM (active); in [11], 30 µM (active) and 5.95 µM (active); in test [12], 30 µM (active). Moreover, the AC50 in test [13] was 22.3 µM (active) and 12.7 µM (active); in test [14], 24 µM (active) and 20.9 µM (active); in test [15] it was 21.1 µM (active) and 25.7 µM (active); with CD40, CD40 (gene 958), 8.33 µM (active) and 8.66 µM (active); in [16] it was 16.1 µM (active) and 13.1 µM (active); in test [17] it was 15.9 µM (active) and 14.8 µM (active). For the same compound, the AC50 in test [18] was 48.6 µM (active) and 47.4 µM (active); in test [19], 15.5 µM (active) and 12.1 µM (active).

`FC(F)(F)C(F)(F)C(F)(F)CC1CO1` (stereo not given): the result in test [1], in test [2], in test [3], in test [4], in test [5] and in test [6] was inactive. Besides, the outcome in [7], in [8], in test [9], in test [10], in test [11] and in test [12] was inactive. Further, the outcome in [14] is “inactive”; in test [15], “inactive”; with CD40, CD40 (gene 958), “inactive”; in test [16] it was “inactive”; in test [17], “inactive”; in test [18], “inactive”. In addition, the outcome in test [19] was inactive. For the same compound, the AC50 in test [4] was 6.18 µM (active).

In the case of `CC1=CC2C3C=CC(C3)C2C1C` (stereo not given), the result in test [1], in test [2], in test [3], in [4], in [5] and in test [6] was inactive. Also, the outcome in test [7], in test [8], in test [9], in test [10], in test [11] and in test [12] was inactive. For the same compound, the outcome in test [13] is “inactive”; in test [14], “inactive”; in [15] it was “inactive”; with CD40, CD40 (gene 958), “inactive”; in [16] it was “inactive”; in test [17], “inactive”. Besides, the outcome in test [18] and in test [19] was inactive.

Regarding `OCCCCC(F)(F)C(F)(F)C(F)(F)C(F)(F)F`, the outcome in test [1], in [2], in [3], in test [4], in test [5] and in test [6] was inactive. For the same compound, the result in test [7], in [8], in test [9], in test [10], in test [11] and in [12] was inactive. Also, the outcome is “inactive” in test [13]; “inactive” in [14]; “inactive” in test [15]; “inactive” with CD40, CD40 (gene 958); “inactive” in test [16]; “inactive” in [17]. Besides, the result in test [18] and in test [19] was inactive.

The values above are taken from PubChem BioAssay (EPA / NIEHS).
